Reference: PubChem BioAssay (Tox21)
Records with an inconclusive call do not appear. Calls of active or inactive are those of the source. The call rests on the fitted dose curve; in most records, active means well fitted curve in the direction sought with a large enough effect in the repeat runs; inconclusive means weak or mixed curves; inactive means no such curve, though single readings can be large; an effect the other way counts as inactive or inconclusive.

What was measured:
[1] = qHTS assay to identify small molecule antagonists of the retinoic acid receptor (RAR) signaling pathway (AID 1159552; further: nearly all actives have a fitted effect of over 50% in size); conditions: C3RL4 RARE luciferase reporter, retinol-stimulated, 6 h; series mostly up to 92.4 µM
How it was run: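 Antagonism of retinol-induced RARE reporter activity was measured in C3RL4 cells. Exposure to compounds and 1 uM final retinol lasted 6 hr at 37 C, with luminescence as endpoint.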

[2] = qHTS assay to identify small molecule antagonists of the estrogen related receptor (ERR) signaling pathway from Tox21 library - cell viability counter screen (AID 1224834); conditions: ERR reporter cells viability, CellTiter-Fluor, 17.5 h; series mostly up to 92.4 µM; further: nearly all actives have a fitted effect of over 30% in size
How it was run: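 After 17.5 h of compound exposure at 37 C, ERR cells are incubated with CellTiter-Fluor for 30 min and fluorescence intensity serves as the viability measure.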

[3] = target: Luciferin 4-monooxygenase (Photinus pyralis) (UniProt P08659); test: qHTS assay to identify small molecule inhibitors of firefly luciferase (AID 1224835); further: nearly all actives have a fitted effect of over 25% in size; conditions: purified P. pyralis luciferase, luminescence inhibition; series mostly up to 115 µM
Luciferin 4-monooxygenase (Photinus pyralis), sequence (P08659 whole entry, looked up): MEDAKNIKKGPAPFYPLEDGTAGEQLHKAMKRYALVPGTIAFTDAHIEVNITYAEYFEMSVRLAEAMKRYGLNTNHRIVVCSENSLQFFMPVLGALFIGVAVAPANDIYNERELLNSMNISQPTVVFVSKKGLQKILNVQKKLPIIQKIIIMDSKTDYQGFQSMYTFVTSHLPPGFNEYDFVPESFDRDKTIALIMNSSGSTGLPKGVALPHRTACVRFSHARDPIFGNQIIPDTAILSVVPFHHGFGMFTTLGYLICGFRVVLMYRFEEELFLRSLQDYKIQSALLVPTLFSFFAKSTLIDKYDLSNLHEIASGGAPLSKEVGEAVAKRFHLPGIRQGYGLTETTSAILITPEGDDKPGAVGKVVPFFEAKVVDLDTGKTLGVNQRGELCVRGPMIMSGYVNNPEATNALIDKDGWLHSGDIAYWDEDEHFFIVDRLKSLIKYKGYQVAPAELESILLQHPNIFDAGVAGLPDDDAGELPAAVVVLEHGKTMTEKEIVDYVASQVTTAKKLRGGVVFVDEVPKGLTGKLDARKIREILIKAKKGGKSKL
How it was run: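 Quantitative HTS format; KM concentrations of both substrates. Purified P. pyralis FLuc activity quantified from luminescence images.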

Measured: Potency

CCCCCCS
inactive: all assays above

C=C(C)CCCC
inactive: all assays above

CO[Si](CCCNCCNCCN)(OC)OC
inactive: all assays above
